# Bioassay records as filed in PubChem.
# Hits are enriched below; roughly 11% of the tested compounds scored in any of these assays.
# hNpr1 antagonist: Natriuretic polypeptide receptor (hNpr1) antagonism - Primary qHTS. Atrial natriuretic peptide receptor 1 (Homo sapiens), P16066. HEK293 hNpr1 GloSensor cGMP, ANP-stimulated luminescence. Potency, µM (series often up to 46.3 µM), without a hit: at the top dose activity change, negative = inhibition, actives largely listed as inhibitors. actives 1.6% (n = 76,000); calls by dose curve; also: nearly all actives have a fitted effect of over 60% in size
#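 Compound pre-incubated 30 min at room temperature on GloSensor-loaded HEK293 cells stably carrying hNpr1 and the pGS-40F cGMP biosensor. Stimulation uses hNppA at 0.1 nM final; luminescence is taken at baseline and 20 min post-agonist.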
# HEK293 tox: Cytotoxic Profiling in HEK 293 Cell Line of Diverse Libraries Using Quantitative High-Throughput Screening; HEK 293 viability, ATP luminescence (CellTiter-Glo), 48-72 h; AID 1345083, 2018; Potency, µM (series often up to 115 µM), inactives show at the top dose activity change, negative = cytotoxicity, actives largely listed as inhibitors; actives 6.6% (n = 94,000); also: nearly all actives have a fitted effect of over 60% in size
#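 Read-out: CellTiter-Glo ATP luminescence. Cells: HEK 293, 250 cells/well. Exposure: 48 or 72 hr, 37 degree Celsius.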
# 3T3 cytotox: Cytotoxic Profiling in NIH 3T3 Cell Line of Diverse Libraries Using Quantitative High-Throughput Screening; NIH 3T3 viability, CellTiter-Glo ATP luminescence, 48-72 h; Potency, µM (highest dose often 96.7 µM), without a hit: at the top dose activity change, negative = cytotoxicity, usual class: inhibitors; actives 4.3% (n = 94,000); AID 1345082, 2018; also: nearly all actives have a fitted effect of over 55% in size
#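 Viability of NIH 3T3 cells after 48 or 72 hr compound treatment at 37 °C was assessed by CellTiter-Glo, with luminescence imaged following a 10 min room-temperature step.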
# FLuc inh: Firefly luciferase inhibition profiling of diverse chemical library using quantitative high-throughput screening. purified P. pyralis luciferase, luminescence, biochemical. Potency, µM (series often up to 115 µM), usual class: inhibitors. actives 2.5% (n = 76,000). AID 1347043, 2019; also: nearly all actives have a fitted effect of over 65% in size
# Target sequence (P08659 whole entry, looked up): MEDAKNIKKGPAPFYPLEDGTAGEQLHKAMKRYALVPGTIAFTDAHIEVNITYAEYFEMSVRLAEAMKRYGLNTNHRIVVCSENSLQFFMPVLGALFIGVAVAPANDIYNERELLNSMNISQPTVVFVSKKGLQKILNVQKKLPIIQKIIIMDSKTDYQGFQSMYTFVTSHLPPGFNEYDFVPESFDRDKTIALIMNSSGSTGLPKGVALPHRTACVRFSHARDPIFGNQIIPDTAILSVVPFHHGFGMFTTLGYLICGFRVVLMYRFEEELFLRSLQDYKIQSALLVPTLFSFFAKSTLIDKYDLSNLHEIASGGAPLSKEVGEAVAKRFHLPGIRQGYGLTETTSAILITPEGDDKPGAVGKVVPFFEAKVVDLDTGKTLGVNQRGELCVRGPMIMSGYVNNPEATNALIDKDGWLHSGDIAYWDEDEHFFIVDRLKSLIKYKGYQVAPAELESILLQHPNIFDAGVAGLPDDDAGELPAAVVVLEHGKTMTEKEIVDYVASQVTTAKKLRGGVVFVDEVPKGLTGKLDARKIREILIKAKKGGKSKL
#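 Cell-free enzyme assay, 10nM P. pyralis luciferase, luciferin and ATP each at 10uM. Inhibition profiled over a 6-point titration, read as luminescence.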
# Starred values were filed as active, the others as inactive; i = inactive; ? = inconclusive; / = not tested or not shown; [ ] = dose if it differs, or a comment. Unless noted, calls follow the shape of the dose curve; as a rule, active = well fitted curve in the direction sought with a large enough effect; inconclusive = small, poorly fitted or top-dose-only effect, or another doubt; inactive = no such curve, though single readings can be large; an effect the other way counts as inactive or inconclusive. % is scaled to controls: 0 for no effect and ±100 for the full control effect; potency is read from the fitted curve at half-maximal effect.
SMILES,hNpr1 antagonist,HEK293 tox,3T3 cytotox,FLuc inh
O=C(c1cccnc1)N1CC(Oc2ccc(-c3noc(-c4ccccc4)n3)cc2)C1,11µM*,?,-15%,?
O=C(NC1CCCC1)C1CCCN(c2nccc(Nc3ccccc3F)n2)C1 (stereo not drawn),/,?,40µM*,/
Cc1cccc(OCC(=O)NCCn2cccc2-c2nc(-c3ccc4c(c3)OCO4)no2)c1,-16%,?,?,14µM*
CC(Oc1cccc(Cl)c1)C(=O)Nc1ccc2c(N3CCOCC3)ncnc2c1 (stereo not drawn),-24%,45µM*,?,i
CC(=O)Nc1ccc(CN2C[C@@H](F)[C@@H](OCc3nc4cc(C)c(C)cc4[nH]3)C2)cc1,0%[70.6 µM],?,?,i
COc1ccc(C(=O)N2CCC3(CC2)Cc2ccccc2NC3=O)cc1,-9%,22µM*,35µM*,i
N#Cc1ccc(C(=O)NC2CCN(c3cc(-c4ccc(Cl)cc4)[nH]n3)C2)cc1 (stereo not drawn),?,45µM*,?,i
Cc1nn2c(c1-c1ccccc1C(C)C)N(Cc1ccc3c(c1)CCO3)CCC2,-21%[70.6 µM],35µM*,28µM*,i
Cn1ncc2c(C(=O)Nc3cccc(Cl)c3)cc(-c3ccccc3C(F)(F)F)nc21,/,?,-10%,/
CCCc1ncncc1C(=O)N1CCCC(CCc2ccc(F)cc2)C1 (stereo not drawn),1%,?,?,i
O=C1N2CCCC2CN1C1CCN(Cc2ccc(OC(F)(F)F)cc2)CC1 (stereo not drawn),?,40µM*,?,i
COc1ccc(F)cc1-c1ccc(CN2CCCCC2C(=O)NCCc2ccc(Cl)cc2)cc1 (stereo not drawn),/,32µM*,?,/
COCC(=O)N1CCC(Oc2nccnc2N2CCc3ccccc32)C1 (stereo not drawn),0%,-1%,i,35µM*
CC(=O)N1CCN([C@H]2[C@@H]3OC[C@@H](O3)[C@@H](NCc3ccco3)[C@@H]2O)CC1,-1%[70.6 µM],?,?,i
C=CCCOC(=O)N1C[C@@H](C(N)=O)[C@@H]2Oc3c(C)cccc3[C@@H]21,/,-11%,?,/
COc1cc(OC)cc(C(=O)N2CCC(Cc3nc(-c4ccccc4)no3)CC2)c1,?,?,?,i
CNC(=O)C1CCN(C(=O)c2ccc(-c3cccc(OC)c3)cc2)CC1,/,?,-10%,/
O=C(Cc1c[nH]c2ncc(-c3cccc(O)c3)cc12)N1CCOCC1,-27%[70.6 µM],?,?,i
O=C1N(Cc2ccccc2)c2ccccc2C12CCN(Cc1cncs1)C2 (stereo not drawn),2%,?,?,i
O=S(=O)(c1cc(F)cc(F)c1)N1CCCC(Cn2c(C3CC3)nc3cccnc32)C1 (stereo not drawn),6%,?,40µM*,i
COc1ccc2c(C)c(C(=O)N(C)Cc3csc(C(C)C)n3)oc2c1,1%,45µM*,?,i
Cc1cc(NC(=O)c2ccc3c(c2)N(C)C2CCCCN2C3=O)ccc1F (stereo not drawn),-24%,?,?,22µM*
COc1ccc(C(=O)NC2CCN(c3ccnc4ccnn34)CC2)cc1,/,-12%,-13%,/
COc1ccc(-c2cc(CC3(NCc4ccccc4O)COC3)no2)cc1,-18%[70.6 µM],100µM*,?,i
CCN1C(=O)CCN(Cc2cn(C)c3ccccc23)CC12CCOCC2,/,79µM*,?,/
SMILES,hNpr1 antagonist,HEK293 tox,3T3 cytotox,FLuc inh
Cn1c(=O)c2ccnn2c2ccc(C(=O)NCC3CCN(Cc4cccc(F)c4)CC3)cc21,2%,79µM*,?,i
CCN1C[C@H]2COc3ccccc3[C@H]2N(C(=O)COc2ccccc2)CCC1=O,/,-9%,?,/
COc1ccc(Cn2c(=O)c(C(=O)N3CCN(C(=O)C4CC4)CC3)nc3cccnc32)cc1,/,-9%,-18%,/
CC(C)c1nc2c(c(-c3ccc(O)cc3)n1)CN(Cc1ccsc1)CC2,-13%,?,?,i
Cc1ccccc1-c1[nH]nc2ncc(-c3cccc(O)c3)nc12,-19%[70.6 µM],?,?,i
CC(C)Nc1ncnc2c1CN(C1CCCC1)C(=O)CN2C,/,-10%[172 µM],-16%[138 µM],/
Cc1ccc(CN2C(=O)NC3(CCCN(C(=O)c4cc5ccccc5[nH]4)C3)C2=O)cc1 (stereo not drawn),-4%,?,?,?
COc1ccccc1Nc1ncc2c(n1)CN(C(=O)c1cc3ccccc3n1C)CCN2,-17%[70.6 µM],71µM*,?,i
Cc1noc(C)c1S(=O)(=O)N[C@@H]1C[C@H](Cn2cc(-c3cccnc3)nn2)[C@@H](O)[C@H]1O,-2%,40µM*,22µM*,i
CN1CCc2c([nH]c3ccccc23)C12CCN(C(=O)C1CC1)CC2,0%,?,-3%,i
COc1ccc(C(=O)NC2CCN(C(=O)c3cc4c(=O)[nH]c(C)cn4n3)CC2)cc1,-3%,-26%,-8%,i
O=c1n(-c2ccc([N+](=O)[O-])cc2)nc2n1CCN(CC1CC1)C2,?,35µM*,?,?
O=C(Cc1ccccc1Cl)NC1CCN(c2cc(-c3cccs3)[nH]n2)C1 (stereo not drawn),-5%,?,20µM*,i
OCc1cccc(-c2cc(-c3ccncc3)c3cncn3c2)c1,-13%[70.6 µM],25µM*,13µM*,i
COc1ccc(-c2cc(N3CCCN(C(=O)Cc4cccc(F)c4)CC3)n[nH]2)cc1,0%,40µM*,?,i
Cc1cc(Cl)ccc1-c1cccc(CN)c1,/,40µM*,32µM*,/
O=C(NC1CCCCCC1)C1CCCCN1Cc1ccc(-c2ccsc2)cc1 (stereo not drawn),/,?,-34%,/
CN(C)c1cc(=O)c2ccnc(Nc3cccnc3)c2o1,2%[70.6 µM],i,79µM*,i
CCC(C)NC(=O)CNC(=O)c1ccc(-c2cccc(C(F)(F)F)c2)cc1 (stereo not drawn),/,35µM*,-24%,/
O=C(C1CCCN([S+](=O)([O-])c2cccs2)C1)N1CCCC(c2nc3ncccc3[nH]2)C1 (stereo not drawn),/,89µM*,?,/
O=C(c1ccc(C(F)(F)F)cc1)N1CCCC1C(=O)N1CCCC1c1nc2ccncc2[nH]1 (stereo not drawn),/,-15%,-33%,/
COc1cccc(N2C(=O)NC(=NC3CCCCC3)C23CCCN(Cc2ccc(N(C)C)cc2)C3)c1 (stereo not drawn),/,32µM*,28µM*,/
O=C(NC1CC1)C1CCCN1C(=O)c1cccc(-c2ccccn2)c1 (stereo not drawn),/,-13%[172 µM],-17%[138 µM],/
O=C(NCc1ccco1)c1cc(-c2ccccc2F)cc2c1OCCN2Cc1cccnc1,-29%,?,?,i
CCCNC(=O)N1CCC(c2ncc(C)n2Cc2ccc(F)cc2)C1 (stereo not drawn),/,-10%,-25%,/
